PubChem BioAssay (EPA / NIEHS)
Calls of active or inactive are those of the source. The calls were made as follows: active = hit-call score of the fitted dose curve at least 0.9, where 1 is the maximum; inactive = score below 0.9.

Molecular target: Myc proto-oncogene protein (Homo sapiens) (UniProt P01106)
Test: ATG_Myc_CIS: Attagene CIS-FACTORIAL HepG2 Assay for human Myelocytomatosis (Myc) Proto-Oncogene Transcription Factor (AID 2282990)
Conditions: HepG2, Attagene cis-reporter transcription factor activity; actives raise or lower the signal
Description: ATG_CIS is a cell-based, multiplexed-readout assay that uses HepG2, a human liver cell line, with measurements taken at 24 hours after chemical dosing in a 24-well plate.ATG_Myc_CIS is one of 52 assay component(s) measured or calculated from the ATG_CIS assay. It is designed to make measurements of mRNA induction, a form of inducible reporter, as detected with fluorescence intensity signals by Reverse transcription polymerase chain reaction (RT-PCR) and Capillary electrophoresis technology.Data from the assay component ATG_Myc_CIS was analyzed into 1 assay endpoint. This assay endpoint, ATG_Myc_CIS, was analyzed with bidirectional fitting relative to DMSO as the negative control and baseline of activity. Using a type of inducible reporter, measures of mRNA for gain or loss-of-signal activity can be used to understand the reporter gene at the transcription factor-level as they relate to the gene MYC. Furthermore, this assay endpoint can be referred to as a primary readout, because this assay has produced multiple assay endpoints where this one serves a reporter gene function. To generalize the intended target to other relatable targets, this assay endpoint is annotated to the dna binding intended target family, where the subfamily is basic helix-loop-helix leucine zipper.
Human liver HepG2 cells are transiently transfected with multiple reporter transcription units (MRTUs) in 6-well plates using FuGene 6 reagent (Roche; 3 ml FuGene/1 mg DNA). The MRTU constructs are regulated by a cis-regulating element (promoter). […] A major difference between the CIS and TRANS system is that in CIS activities of endogenous TFs are measured, whereas the TRANS assay evaluates changes in activities of exogenous, chimeric NR-Gal4 proteins. […] At the end of 24 hour incubation, total RNA was isolated using TriZol reagent (Invitrogen). The isolated RNA is then reverse-transcribed using oligo(dT) primer and Mo-MLV reverse transcriptase (Invitrogen) with DNAse I (Ambion) treatment for 30 min. The one-tenth of the produced cDNA was amplified by PCR using Taq DNA polymerase (Invitrogen) and two reporter sequence-specific primers. The PCR products were fluorescently labeled by primer extension with 6-arboxyfluorescein (6-FAM) 5'-labeled reporter sequence-specific primer (2 min at 95 C, 20 s at 68 C and 10 min at 72 C) and these products were digested with 5U of HpaI (New England Biolabs) for 2h at 37 C. The fragments were purified using Qiaquick PCR columns (Qiagen), analyzed on an ABI 3130xL genetic analyzer (Applied Biosystems) with peak positions identified by using a set of X-rhodamine (ROX)-labeled MapMarker1000 molecular weight standards (BioVentures). The raw capillary electrophoresis data was processed using Attagraph software (Attagene).

Myc proto-oncogene protein (Homo sapiens), sequence (P01106 whole entry, looked up): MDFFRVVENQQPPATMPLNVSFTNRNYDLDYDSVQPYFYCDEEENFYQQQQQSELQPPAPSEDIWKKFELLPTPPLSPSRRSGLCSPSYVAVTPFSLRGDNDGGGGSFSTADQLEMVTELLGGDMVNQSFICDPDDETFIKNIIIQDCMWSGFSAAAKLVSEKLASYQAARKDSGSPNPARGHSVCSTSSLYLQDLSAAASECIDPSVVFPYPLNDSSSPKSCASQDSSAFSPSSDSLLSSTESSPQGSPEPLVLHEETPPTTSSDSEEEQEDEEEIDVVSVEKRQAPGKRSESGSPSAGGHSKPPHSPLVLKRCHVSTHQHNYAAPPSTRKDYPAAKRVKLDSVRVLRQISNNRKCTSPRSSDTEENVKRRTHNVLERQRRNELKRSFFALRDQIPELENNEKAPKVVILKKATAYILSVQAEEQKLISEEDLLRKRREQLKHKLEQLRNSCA

outcome, inactive:
C=CC(=O)OCCCC
C=C(C)[C@H]1CC=C(C)C(=O)C1
CCCN(CCC)S(=O)(=O)c1ccc(C(=O)O)cc1
CCCCCCCC(=O)OCC(O)CO (stereo not given)
ClC(c1ccccc1)(c1ccccc1)c1ccccc1
CCCC1O[C@@H]2C[C@H]3[C@@H]4CCC5=CC(=O)C=C[C@]5(C)[C@H]4[C@@H](O)C[C@]3(C)[C@]2(C(=O)CO)O1 (stereo not given in full)
COCCc1ccc(OCC(O)CNC(C)C)cc1 (stereo not given)
Cc1cc(C)nc(NS(=O)(=O)c2ccc(N)cc2)n1
CC(C)(C)c1ccc(C(=O)O)cc1
CC(C)=CCCC(C)CCOC=O (stereo not given)
Cc1ccc(S(N)(=O)=O)cc1
O=C(O)CCCCCCCCC(=O)O
BrCc1cccc(Oc2ccccc2)c1
C[C@H](CCC(=O)NCC(=O)O)[C@H]1CC[C@H]2[C@@H]3[C@H](O)C[C@@H]4C[C@H](O)CC[C@]4(C)[C@H]3C[C@H](O)[C@]12C
COC(=O)c1cccnc1
CCCCCCC(C)(C)S
C[Si]1(C)O[Si](C)(C)O[Si](C)(C)O1
Clc1ccc(C(c2ccccc2Cl)C(Cl)Cl)cc1 (stereo not given)
O=Cc1ccccc1S(=O)(=O)O
CC(=O)OCCCc1ccccc1
CCCCC(CC)COC(=O)c1ccc(O)cc1 (stereo not given)
O=C1OC(=O)c2c(Br)c(Br)c(Br)c(Br)c21
CCC(=O)O[C@@H]1C[C@H]2CC[C@]1(C)C2(C)C
COc1cc(C(C)C)ccc1C
CC(=O)O[C@@H]1C[C@@H]2CC[C@@]1(C)C2(C)C
CCC(C)S (stereo not given)
COc1ccc(CCC(C)=O)cc1
Cc1ccc(C)o1
COc1ccccc1N=Nc1c(S(=O)(=O)O)cc2cc(S(=O)(=O)O)cc(NC(C)=O)c2c1O
CCN(CCC#N)c1ccc(N=Nc2ccc([N+](=O)[O-])cc2)cc1
C1=CC2C3C=CC(C3)C2C1 (stereo not given)
CC=CC=CCOC(=O)C(C)C
C=C(C)C(=O)OCCOCCOCCOCCOC(=O)C(=C)C
CCCCCCCCSCCO
CCC(C)=O
CC1(C)O[C@@H]2[C@@H](CO[C@@]3(COS(N)(=O)=O)OC(C)(C)O[C@@H]23)O1
CCC(C)c1cc([N+](=O)[O-])cc([N+](=O)[O-])c1OC(=O)OC(C)C (stereo not given)
CCCCCC(C)=O
CCCCC(CC)(CO)CO
CC(=O)c1c(C)c([N+](=O)[O-])c(C(C)(C)C)c([N+](=O)[O-])c1C
